Columns and labels:
Test in all cases: DAPPL (digital affinity profiling via proximity ligation, sequencing); 10 mM Tris-HCl pH 7.5, 50 mM NaCl, 1 mM DTT, 4% glycerol, room temperature, 30 min; GST-TFs on glutathione beads, 16-mer random dsDNA library, 0.1% formaldehyde crosslink after washing; high values mean tight binding
FLI1 = molecular target: T1, FLI1 (Homo sapiens, UniProt Q01543 1-452); settings: protein: recombinant; tags: N-terminal GST; dsDNA, one strand shown
T1 sequence: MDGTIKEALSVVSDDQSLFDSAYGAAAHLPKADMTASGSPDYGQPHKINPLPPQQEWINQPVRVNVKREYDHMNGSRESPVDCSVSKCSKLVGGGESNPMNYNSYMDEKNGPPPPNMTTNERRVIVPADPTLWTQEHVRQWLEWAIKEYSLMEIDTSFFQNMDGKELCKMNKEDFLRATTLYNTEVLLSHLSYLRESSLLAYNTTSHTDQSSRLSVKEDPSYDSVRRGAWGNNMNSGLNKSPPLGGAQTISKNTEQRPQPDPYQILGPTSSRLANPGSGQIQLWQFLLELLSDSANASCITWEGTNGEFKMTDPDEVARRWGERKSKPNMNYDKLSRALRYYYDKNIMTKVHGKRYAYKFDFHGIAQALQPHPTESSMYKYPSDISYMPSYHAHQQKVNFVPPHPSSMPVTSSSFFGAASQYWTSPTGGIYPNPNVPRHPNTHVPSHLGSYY
How it was run: (§1)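 In yeast, human transcription factors were expressed with a GST fusion, then pulled down on glutathione beads and given DNA barcodes. Pooled with a tag-only sample, they were exposed to 200 nmole of a 16-mer random double-stranded DNA library (Tris/NaCl/DTT/glycerol buffer, room temperature, 30 min), washed, crosslinked with 0.1% formaldehyde, proximity-ligated using BsaI/T4 ligase for 1 h at 37 °C, PCR-amplified and read on an Illumina NextSeq500. Each hexamer's frequency of reads for a factor, divided by the matching frequency for the tag-only sample, gives the binding signal.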

ELK1 = molecular target: T2, ELK1 (Homo sapiens, UniProt P19419 1-428); settings: protein: recombinant; tags: N-terminal GST; dsDNA, one strand shown
T2 sequence: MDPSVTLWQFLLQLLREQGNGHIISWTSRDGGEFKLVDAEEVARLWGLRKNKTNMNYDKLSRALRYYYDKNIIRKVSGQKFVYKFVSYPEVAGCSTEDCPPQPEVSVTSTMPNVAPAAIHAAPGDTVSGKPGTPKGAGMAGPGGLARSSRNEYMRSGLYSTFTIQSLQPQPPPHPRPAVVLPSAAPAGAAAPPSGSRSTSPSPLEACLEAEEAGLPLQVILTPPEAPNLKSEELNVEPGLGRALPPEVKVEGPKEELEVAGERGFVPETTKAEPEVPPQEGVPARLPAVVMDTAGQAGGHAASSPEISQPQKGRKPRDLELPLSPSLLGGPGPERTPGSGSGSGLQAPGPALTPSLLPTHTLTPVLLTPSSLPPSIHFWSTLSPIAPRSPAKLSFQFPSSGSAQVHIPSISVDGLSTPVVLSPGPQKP
How it was run: as §1

GABPA = molecular target: T3, GABPA (Homo sapiens, UniProt Q06546 1-454); settings: protein: recombinant; tags: N-terminal GST; dsDNA, one strand shown
T3 sequence: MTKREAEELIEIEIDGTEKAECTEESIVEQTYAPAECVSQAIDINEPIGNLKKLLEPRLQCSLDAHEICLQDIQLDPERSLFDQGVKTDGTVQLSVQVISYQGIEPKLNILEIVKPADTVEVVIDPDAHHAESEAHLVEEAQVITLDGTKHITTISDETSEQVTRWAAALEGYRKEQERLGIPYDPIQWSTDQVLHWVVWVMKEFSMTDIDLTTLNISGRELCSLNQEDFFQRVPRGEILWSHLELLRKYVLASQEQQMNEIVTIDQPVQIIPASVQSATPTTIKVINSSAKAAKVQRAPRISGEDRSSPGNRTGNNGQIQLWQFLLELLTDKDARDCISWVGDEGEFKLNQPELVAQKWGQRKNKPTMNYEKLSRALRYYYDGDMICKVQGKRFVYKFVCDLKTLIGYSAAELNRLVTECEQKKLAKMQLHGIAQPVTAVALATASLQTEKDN
How it was run: as §1

ERG = molecular target: T4, ERG (Homo sapiens, UniProt P11308 1-479); settings: protein: recombinant; tags: N-terminal GST; dsDNA, one strand shown
T4 sequence: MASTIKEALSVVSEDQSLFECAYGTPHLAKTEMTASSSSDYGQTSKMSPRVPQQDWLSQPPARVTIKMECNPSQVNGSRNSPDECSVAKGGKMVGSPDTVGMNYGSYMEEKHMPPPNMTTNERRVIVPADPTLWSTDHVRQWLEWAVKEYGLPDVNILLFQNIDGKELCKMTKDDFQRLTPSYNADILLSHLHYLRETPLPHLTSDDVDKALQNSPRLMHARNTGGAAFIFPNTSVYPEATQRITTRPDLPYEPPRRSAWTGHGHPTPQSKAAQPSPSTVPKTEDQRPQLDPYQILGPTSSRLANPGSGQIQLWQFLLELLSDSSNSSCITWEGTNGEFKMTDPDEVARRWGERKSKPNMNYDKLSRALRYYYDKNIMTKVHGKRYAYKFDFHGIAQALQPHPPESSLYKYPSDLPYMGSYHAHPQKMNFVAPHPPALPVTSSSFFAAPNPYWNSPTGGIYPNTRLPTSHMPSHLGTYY
How it was run: as §1

ELF1 = ELF1 (Homo sapiens, UniProt P32519 1-619); settings: protein: recombinant; tags: N-terminal GST; dsDNA, one strand shown
ELF1, sequence (P32519 whole entry): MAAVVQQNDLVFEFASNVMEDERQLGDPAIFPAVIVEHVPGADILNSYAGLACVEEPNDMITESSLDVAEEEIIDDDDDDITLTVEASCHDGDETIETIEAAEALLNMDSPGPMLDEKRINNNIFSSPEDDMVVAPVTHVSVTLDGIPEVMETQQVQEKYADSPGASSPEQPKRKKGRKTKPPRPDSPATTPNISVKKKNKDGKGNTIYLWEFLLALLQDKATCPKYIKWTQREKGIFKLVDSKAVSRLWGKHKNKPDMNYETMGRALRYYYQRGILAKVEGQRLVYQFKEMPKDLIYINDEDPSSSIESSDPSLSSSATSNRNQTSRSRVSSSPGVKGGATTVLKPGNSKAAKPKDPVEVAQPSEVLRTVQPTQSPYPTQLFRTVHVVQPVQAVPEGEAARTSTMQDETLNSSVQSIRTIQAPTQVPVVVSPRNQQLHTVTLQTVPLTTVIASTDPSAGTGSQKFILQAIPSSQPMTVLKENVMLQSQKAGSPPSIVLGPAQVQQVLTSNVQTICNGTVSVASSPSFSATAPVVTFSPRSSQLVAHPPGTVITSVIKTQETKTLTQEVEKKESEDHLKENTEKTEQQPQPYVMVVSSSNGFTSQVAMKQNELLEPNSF
How it was run: as §1

EHF = molecular target: T5, EHF (Homo sapiens, UniProt Q9NZC4 1-300); settings: protein: recombinant; tags: N-terminal GST; dsDNA, one strand shown
T5 sequence: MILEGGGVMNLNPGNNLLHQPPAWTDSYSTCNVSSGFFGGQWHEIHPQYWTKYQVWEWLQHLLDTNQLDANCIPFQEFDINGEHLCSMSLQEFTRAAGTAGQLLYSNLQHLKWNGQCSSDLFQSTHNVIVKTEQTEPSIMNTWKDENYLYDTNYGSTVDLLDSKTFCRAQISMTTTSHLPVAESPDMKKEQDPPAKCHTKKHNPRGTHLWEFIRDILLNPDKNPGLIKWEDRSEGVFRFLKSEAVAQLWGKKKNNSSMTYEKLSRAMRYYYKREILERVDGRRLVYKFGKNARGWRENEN
How it was run: as §1

SPI1 = SPI1 (Homo sapiens, UniProt P17947 1-270); settings: protein: recombinant; tags: N-terminal GST; dsDNA, one strand shown
How it was run: as §1

SPIB = SPIB (Homo sapiens, UniProt Q01892 1-262); settings: protein: recombinant; tags: N-terminal GST; dsDNA, one strand shown
SPIB, sequence (Q01892 whole entry): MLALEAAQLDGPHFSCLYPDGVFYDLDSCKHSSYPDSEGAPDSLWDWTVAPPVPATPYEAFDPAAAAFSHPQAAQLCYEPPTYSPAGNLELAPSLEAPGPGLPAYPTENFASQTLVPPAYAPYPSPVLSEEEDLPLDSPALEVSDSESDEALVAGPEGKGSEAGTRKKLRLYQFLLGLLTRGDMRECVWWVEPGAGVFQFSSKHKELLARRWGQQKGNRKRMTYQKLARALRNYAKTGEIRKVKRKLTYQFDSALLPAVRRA
How it was run: as §1

ELK3 = molecular target: T6, ELK3 (Homo sapiens, UniProt P41970 1-407); settings: protein: recombinant; tags: N-terminal GST; dsDNA, one strand shown
T6 sequence: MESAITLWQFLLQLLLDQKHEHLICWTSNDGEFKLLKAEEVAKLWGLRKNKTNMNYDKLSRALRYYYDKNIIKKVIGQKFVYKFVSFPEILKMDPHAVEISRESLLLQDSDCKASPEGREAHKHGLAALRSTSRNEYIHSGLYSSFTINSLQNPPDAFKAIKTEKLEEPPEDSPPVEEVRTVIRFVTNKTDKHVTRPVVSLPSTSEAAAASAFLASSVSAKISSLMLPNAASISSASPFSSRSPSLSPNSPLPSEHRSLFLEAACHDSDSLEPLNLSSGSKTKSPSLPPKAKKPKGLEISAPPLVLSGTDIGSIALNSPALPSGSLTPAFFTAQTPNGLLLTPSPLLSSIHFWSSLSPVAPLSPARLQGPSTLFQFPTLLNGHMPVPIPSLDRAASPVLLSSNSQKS
How it was run: as §1

FEV = molecular target: T7, FEV (Homo sapiens, UniProt Q99581 1-238); settings: protein: recombinant; tags: N-terminal GST; dsDNA, one strand shown
T7 sequence: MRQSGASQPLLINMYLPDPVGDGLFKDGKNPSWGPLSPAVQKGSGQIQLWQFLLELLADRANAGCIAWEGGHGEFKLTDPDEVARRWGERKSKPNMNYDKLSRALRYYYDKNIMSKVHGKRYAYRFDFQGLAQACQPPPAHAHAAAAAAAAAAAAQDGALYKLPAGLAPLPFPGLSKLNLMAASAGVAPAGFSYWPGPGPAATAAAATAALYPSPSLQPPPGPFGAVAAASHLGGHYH
How it was run: as §1

ETV5 = ETV5 (Homo sapiens, UniProt P41161 1-510); settings: protein: recombinant; tags: N-terminal GST; dsDNA, one strand shown
ETV5, sequence (P41161 whole entry): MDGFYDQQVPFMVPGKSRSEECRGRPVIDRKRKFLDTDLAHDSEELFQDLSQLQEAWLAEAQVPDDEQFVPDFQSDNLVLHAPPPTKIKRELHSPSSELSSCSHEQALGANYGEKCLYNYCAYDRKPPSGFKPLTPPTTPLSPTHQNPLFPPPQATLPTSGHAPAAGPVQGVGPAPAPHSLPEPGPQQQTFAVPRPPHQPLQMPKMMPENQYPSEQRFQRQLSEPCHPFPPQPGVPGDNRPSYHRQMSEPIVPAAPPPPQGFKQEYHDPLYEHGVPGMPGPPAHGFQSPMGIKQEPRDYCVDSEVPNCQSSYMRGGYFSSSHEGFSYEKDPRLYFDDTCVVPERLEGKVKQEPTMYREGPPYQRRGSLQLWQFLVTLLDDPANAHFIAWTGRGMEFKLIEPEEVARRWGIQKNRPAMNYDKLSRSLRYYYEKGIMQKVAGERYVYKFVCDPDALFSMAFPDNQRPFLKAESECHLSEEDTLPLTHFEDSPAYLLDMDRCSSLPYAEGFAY
How it was run: as §1

HSF1 = HSF1 (Homo sapiens, UniProt Q00613 1-529); settings: protein: recombinant; tags: N-terminal GST; chain copies: 3; dsDNA, one strand shown
HSF1, sequence (Q00613 whole entry): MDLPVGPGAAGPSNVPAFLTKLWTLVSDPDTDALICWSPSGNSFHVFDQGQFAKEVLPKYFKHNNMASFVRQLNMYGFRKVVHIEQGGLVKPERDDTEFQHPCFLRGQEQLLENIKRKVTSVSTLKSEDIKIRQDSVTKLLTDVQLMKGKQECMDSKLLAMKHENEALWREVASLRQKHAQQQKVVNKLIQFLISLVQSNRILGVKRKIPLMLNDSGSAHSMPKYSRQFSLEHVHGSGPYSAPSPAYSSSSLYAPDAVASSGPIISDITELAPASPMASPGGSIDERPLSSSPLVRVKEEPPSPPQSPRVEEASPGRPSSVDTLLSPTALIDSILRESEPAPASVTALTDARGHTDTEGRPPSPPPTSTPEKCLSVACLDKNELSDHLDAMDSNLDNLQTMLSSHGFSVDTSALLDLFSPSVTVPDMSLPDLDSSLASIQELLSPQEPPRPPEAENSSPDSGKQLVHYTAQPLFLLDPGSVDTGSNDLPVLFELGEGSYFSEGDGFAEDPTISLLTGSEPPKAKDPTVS
How it was run: as §1

SPIC = molecular target: T8, SPIC (Homo sapiens, UniProt Q8N5J4 1-248); settings: protein: recombinant; tags: N-terminal GST; dsDNA, one strand shown
T8 sequence: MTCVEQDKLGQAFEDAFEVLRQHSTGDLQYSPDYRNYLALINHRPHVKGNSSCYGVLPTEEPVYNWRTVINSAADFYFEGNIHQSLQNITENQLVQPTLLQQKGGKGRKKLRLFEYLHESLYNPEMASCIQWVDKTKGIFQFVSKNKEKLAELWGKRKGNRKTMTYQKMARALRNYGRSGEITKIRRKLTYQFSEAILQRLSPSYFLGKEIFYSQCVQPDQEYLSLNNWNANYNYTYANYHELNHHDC
How it was run: as §1

ELF4 = ELF4 (Homo sapiens, UniProt Q99607 1-663); settings: protein: recombinant; tags: N-terminal GST; dsDNA, one strand shown
ELF4, sequence (Q99607 whole entry): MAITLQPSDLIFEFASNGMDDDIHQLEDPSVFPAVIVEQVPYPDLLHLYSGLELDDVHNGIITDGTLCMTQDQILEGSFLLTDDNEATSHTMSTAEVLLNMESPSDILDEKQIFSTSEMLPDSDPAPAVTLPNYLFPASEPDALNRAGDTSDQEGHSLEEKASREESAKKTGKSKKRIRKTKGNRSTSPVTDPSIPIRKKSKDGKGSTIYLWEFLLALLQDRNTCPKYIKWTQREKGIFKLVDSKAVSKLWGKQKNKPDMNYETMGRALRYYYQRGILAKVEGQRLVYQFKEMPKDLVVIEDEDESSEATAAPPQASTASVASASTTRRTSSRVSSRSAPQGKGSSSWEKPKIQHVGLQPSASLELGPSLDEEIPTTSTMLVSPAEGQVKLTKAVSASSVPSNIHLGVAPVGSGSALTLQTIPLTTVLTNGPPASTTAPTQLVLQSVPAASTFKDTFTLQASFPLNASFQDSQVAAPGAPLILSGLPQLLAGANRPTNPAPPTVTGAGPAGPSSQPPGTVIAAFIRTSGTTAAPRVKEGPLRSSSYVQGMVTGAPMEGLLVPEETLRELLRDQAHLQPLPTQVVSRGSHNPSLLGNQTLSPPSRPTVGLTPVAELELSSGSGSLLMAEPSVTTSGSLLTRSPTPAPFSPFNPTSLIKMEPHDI
How it was run: as §1

ELK4 = molecular target: T9, ELK4 (Homo sapiens, UniProt P28324-2 1-405); settings: protein: recombinant; tags: N-terminal GST; dsDNA, one strand shown
T9 sequence: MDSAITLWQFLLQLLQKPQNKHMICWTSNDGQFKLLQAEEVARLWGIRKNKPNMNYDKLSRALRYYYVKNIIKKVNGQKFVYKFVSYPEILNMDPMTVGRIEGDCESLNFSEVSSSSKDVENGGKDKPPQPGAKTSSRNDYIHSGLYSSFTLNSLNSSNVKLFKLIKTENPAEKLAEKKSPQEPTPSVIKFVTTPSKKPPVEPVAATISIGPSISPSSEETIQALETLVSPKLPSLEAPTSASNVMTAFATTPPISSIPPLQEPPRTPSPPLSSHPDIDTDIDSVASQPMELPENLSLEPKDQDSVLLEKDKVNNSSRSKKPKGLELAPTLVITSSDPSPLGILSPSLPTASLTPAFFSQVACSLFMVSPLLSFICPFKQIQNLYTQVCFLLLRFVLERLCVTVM
How it was run: as §1

ETV2 = molecular target: T10, ETV2 (Homo sapiens, UniProt O00321 1-342); settings: protein: recombinant; tags: N-terminal GST; dsDNA, one strand shown
T10 sequence: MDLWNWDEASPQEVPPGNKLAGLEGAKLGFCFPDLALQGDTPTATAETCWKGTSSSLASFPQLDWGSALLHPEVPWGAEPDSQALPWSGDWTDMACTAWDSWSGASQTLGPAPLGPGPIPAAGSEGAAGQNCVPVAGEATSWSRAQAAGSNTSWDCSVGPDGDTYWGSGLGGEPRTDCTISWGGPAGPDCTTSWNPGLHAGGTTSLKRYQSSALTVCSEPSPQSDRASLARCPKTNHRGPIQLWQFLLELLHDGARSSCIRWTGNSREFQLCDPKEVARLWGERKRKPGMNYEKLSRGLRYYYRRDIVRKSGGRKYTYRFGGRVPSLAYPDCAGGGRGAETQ
How it was run: as §1

ELF3 = molecular target: T11, ELF3 (Homo sapiens, UniProt P78545 1-371); settings: protein: recombinant; tags: N-terminal GST; dsDNA, one strand shown
T11 sequence: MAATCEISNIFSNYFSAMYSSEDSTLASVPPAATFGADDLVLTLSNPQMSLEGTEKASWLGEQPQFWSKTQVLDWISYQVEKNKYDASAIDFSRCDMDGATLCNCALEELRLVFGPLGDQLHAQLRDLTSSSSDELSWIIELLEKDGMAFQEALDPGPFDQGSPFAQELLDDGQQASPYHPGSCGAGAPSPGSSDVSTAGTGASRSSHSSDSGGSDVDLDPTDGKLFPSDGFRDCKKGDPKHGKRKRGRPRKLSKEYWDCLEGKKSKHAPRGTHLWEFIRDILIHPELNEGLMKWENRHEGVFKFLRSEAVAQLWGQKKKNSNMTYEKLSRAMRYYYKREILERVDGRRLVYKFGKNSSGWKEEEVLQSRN
How it was run: as §1

ETV1 = ETV1 (Homo sapiens, UniProt P50549 1-477); settings: protein: recombinant; tags: N-terminal GST; dsDNA, one strand shown
ETV1, sequence (P50549 whole entry): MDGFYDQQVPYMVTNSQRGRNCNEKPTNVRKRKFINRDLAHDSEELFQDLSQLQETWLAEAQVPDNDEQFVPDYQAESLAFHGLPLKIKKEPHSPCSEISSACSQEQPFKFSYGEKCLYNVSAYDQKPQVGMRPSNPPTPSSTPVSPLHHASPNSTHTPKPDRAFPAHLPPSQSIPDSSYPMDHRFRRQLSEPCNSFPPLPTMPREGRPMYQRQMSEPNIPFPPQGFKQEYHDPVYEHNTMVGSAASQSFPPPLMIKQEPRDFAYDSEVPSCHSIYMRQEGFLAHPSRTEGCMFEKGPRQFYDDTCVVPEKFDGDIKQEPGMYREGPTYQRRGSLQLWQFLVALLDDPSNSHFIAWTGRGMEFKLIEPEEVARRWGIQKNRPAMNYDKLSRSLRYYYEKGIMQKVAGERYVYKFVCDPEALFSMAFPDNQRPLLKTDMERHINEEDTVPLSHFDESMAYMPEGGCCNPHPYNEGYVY
How it was run: as §1

GAACCC was tested. Which binding signal (FLI1) did it give?
Its binding signal is 1.12 fold enrichment (6-mer frequency, TF over GST control).

What about the binding signal (ELK1) of the same sequence?
Its binding signal is 1.19 fold enrichment (6-mer frequency, TF over GST control).

And the binding signal (GABPA)?
Its binding signal is 1.16 fold enrichment (6-mer frequency, TF over GST control).

And the binding signal (ERG)?
The binding signal was 1.18 fold enrichment (6-mer frequency, TF over GST control).

And the binding signal (ELF1)?
Its binding signal is 1.14 fold enrichment (6-mer frequency, TF over GST control).

And the binding signal (EHF)?
Its binding signal is 1.13 fold enrichment (6-mer frequency, TF over GST control).

And the binding signal (SPI1)?
The binding signal was 1.16 fold enrichment (6-mer frequency, TF over GST control).

What about the binding signal (SPIB) of the same sequence?
Its binding signal is 1.06 fold enrichment (6-mer frequency, TF over GST control).

What about the binding signal (ELK3) of the same sequence?
The binding signal was 1.19 fold enrichment (6-mer frequency, TF over GST control).

And the binding signal (FEV)?
The binding signal was 1.17 fold enrichment (6-mer frequency, TF over GST control).

What about the binding signal (ETV5) of the same sequence?
Its binding signal is 1.2 fold enrichment (6-mer frequency, TF over GST control).

What about the binding signal (HSF1) of the same sequence?
The binding signal was 1.03 fold enrichment (6-mer frequency, TF over GST control).

What about the binding signal (SPIC) of the same sequence?
Its binding signal is 1.29 fold enrichment (6-mer frequency, TF over GST control).

What about the binding signal (ELF4) of the same sequence?
The binding signal was 1.22 fold enrichment (6-mer frequency, TF over GST control).

And the binding signal (ELK4)?
The binding signal was 1.2 fold enrichment (6-mer frequency, TF over GST control).

What about the binding signal (ETV2) of the same sequence?
The binding signal was 1 fold enrichment (6-mer frequency, TF over GST control).

What about the binding signal (ELF3) of the same sequence?
The binding signal was 1.05 fold enrichment (6-mer frequency, TF over GST control).

What about the binding signal (ETV1) of the same sequence?
Its binding signal is 1.19 fold enrichment (6-mer frequency, TF over GST control).

— publication PMC7862700, “An all-to-all approach to the identification of sequence-specific readers for epigenetic DNA modifications on cytosine”
